# High-throughput results from PubChem.
# PTHR1 ag: agonists of human PTHR1 parathyroid hormone receptor. HEK293 GP2 PTHR1 cells, GloSensor cAMP luminescence, 1 h. Potency, µM (series often up to 115 µM), most hits filed as activators. 410,000 compounds, 0.075% hits. AID 743266; further: nearly all actives have a fitted effect of over 55% in size
# Target sequence (Q03431 whole entry, looked up): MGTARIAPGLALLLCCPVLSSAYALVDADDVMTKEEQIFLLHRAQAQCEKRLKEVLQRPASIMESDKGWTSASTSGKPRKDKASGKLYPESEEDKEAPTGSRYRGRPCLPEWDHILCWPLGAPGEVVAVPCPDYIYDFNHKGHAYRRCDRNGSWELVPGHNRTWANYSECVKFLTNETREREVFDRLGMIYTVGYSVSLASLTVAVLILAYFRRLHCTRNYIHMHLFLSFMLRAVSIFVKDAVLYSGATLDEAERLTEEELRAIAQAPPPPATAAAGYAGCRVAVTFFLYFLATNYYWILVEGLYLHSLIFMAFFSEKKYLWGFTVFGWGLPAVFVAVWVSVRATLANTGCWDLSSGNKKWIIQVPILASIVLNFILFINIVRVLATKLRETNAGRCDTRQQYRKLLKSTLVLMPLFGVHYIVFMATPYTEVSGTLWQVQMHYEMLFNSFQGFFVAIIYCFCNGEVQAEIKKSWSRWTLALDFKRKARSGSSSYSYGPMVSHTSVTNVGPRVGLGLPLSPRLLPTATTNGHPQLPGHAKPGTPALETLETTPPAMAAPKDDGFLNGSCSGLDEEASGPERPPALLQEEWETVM
#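 HEK-293-derived GP2 cells expressing PTHR1 and a GloSensor cAMP reporter, 3,000/well, plated overnight, given luciferin plus IBMX (each 0.5 mM as added) for 1 h at 37 °C, then compound for 1 h at 37 °C. Luminescence was read after 15 min at room temperature.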
# RXFP1 antag: antagonists of human relaxin receptor RXFP1. 350,000 compounds, 0.59% hits. Q9HBX9. AID 1259400. activity change, negative = inhibition, % at 57.5 µM. HEK293-RXFP1, relaxin-stimulated cAMP HTRF, 30 min; hits give low values;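 active means activity change of -60% or lower, but not beyond a set lower limit; inconclusive means change between -60% and -40%, or beyond the set limit; inactive means change above -40%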
# NPSR antag: antagonists of human neuropeptide S receptor cAMP signaling; Q6W5P4; CHO-NPSR cells, cAMP TR-FRET, antagonist mode; Potency, µM (highest dose often 38.3 µM), usual class: inhibitors; 220,000 compounds, 1% hits; further: nearly all actives have a fitted effect of over 50% in size
# RXFP1 ag: RXFP1 (human) receptor agonism; HEK293T-RXFP1 cAMP TR-FRET, 30 min; response scale: percent of porcine relaxin response, buffer zero; Potency, µM (series often up to 57.5 µM), actives largely listed as activators; 370,000 compounds, 0.3% hits; AID 2676; further: nearly all actives have a fitted effect of over 60% in size
#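 cAMP rise read by TR-FRET after 30 min, 37C compound exposure (up to 58 uM) in RXFP1-transfected HEK293 cells with Ro 20174 present. EC50 from Hill-equation fits, with 29 nM porcine relaxin as 100% and buffer as basal.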
# TSHR antag: blocks TSH signaling through the human TSH receptor; P16473; 330,000 compounds, 0.2% hits; AID 504810; activity change, negative = inhibition, % at 11.5 µM; TSHR-expressing cells, TSH-stimulated cAMP HTRF, 2 h; hits give low values;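 active means activity change below a set negative limit, meaning inhibition stronger than a set level, cut at about -70% in these data; inconclusive means activity change between two set negative limits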
#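 Freshly harvested TSHR cells receive pin-tooled compound, then EC80 TSH at 4nM final. After 2 hours at 37 deg C, antibody in lysis buffer and cAMP-d2 are added; 30 minutes at ambient temperature precede the HTRF read.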
# HEK293 tox: cytotoxicity in counter-screen for GLP-1R inverse agonists; HEK293 cAMP-luciferase reporter cells, luminescence, 24 h; Potency, µM (doses to about 38.3 µM), usual class: inhibitors; 410,000 compounds, 0.13% hits;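 further: loss of luciferase light is scored as toxicity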
#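 A 23 nL compound transfer followed 12 hours of cell culture at 37 deg C; exposure then lasted 24 hr. Luciferase assay detection reagent was dispensed and plates read for luminescence after a 12 min room-temperature wait.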
# Hits are given with their value; – = inactive; ? = inconclusive; · = no result shown; ! = not confirmed by another sample. Many of the other results were omitted from the sample, so hits are more common in it than they were. Unless noted, the call rests on the fitted dose curve; in most records, active means well fitted curve in the direction sought with a large enough effect; inconclusive means small, poorly fitted or top-dose-only effect, or another doubt; inactive means no such curve, though single readings can be large; an effect the other way counts as inactive or inconclusive.
SMILES,PTHR1 ag,RXFP1 antag,NPSR antag,RXFP1 ag,TSHR antag,HEK293 tox
CCOC(=O)c1[nH]c(C)c(CCC(=O)NCc2ccc(OCC)cc2)c1C,–,–,·,–,·,–
CC[N+](CC)(CCCCS(=O)(=O)[O-])CCNP1(=O)C=C(c2ccccc2)OC(c2ccccc2)=C1,–,–,–,16µM,–,–
COc1ccc(C)cc1S(=O)(=O)N1CCCC(N2CCN(c3ccccc3)CC2)C1 (stereo not drawn),–,–,·,·,·,–
COc1cccc(N2CCN(C(=O)CCCCCNc3nc(=S)[nH]c4ccccc34)CC2)c1,–,-90,–,–,–,?
CCOC(=O)CNC(=O)CSc1nc2c(C)cccc2cc1CC,?,–,–,14µM,–,–
CC(C)N(Cc1ccccc1)C(=O)Cn1ncc2c([nH]c3ccccc32)c1=O,–,–,·,–,·,–
Cc1ccc(Cl)cc1N(C)C(=O)c1noc2c1CCCCC2,–,–,·,–,·,–
C[C@]12CCC(=O)C=C1[C@@H]1C[C@@H]1[C@H]1[C@@H]3[C@@H]4C[C@@H]4[C@@]4(CCC(=O)O4)[C@@]3(C)CC[C@@H]12,·,–,·,·,·,·
O=C(COC(=O)c1ccc(Br)cc1)Nc1cccnc1Cl,–,–,·,–,–,–
Cc1cccc(N2CCN(C(=O)c3cc4ccc5cccnc5c4[nH]3)CC2C)c1 (stereo not drawn),–,-61,·,–,·,–
O=[N+]([O-])c1ccc(-n2nnnc2-c2ccccc2)cc1,–,–,–,–,–,–
COc1ccccc1N1CCN(C(=O)CCC(=O)N2CCN(c3ccc(F)cc3)CC2)CC1,–,–,·,–,-124.4,–
CC(C)CC(=O)NCC1(N(C)C)CCCCC1,–,–,·,–,·,–
O=C(CNC(=O)N1CC(=O)Nc2ccccc21)NCc1ccccc1Cl,–,-61,·,–,–,–
Cc1cc(-c2ccccc2)nc(N/N=C/c2ccc(O)cc2)n1,–,-77,·,–,–,–
COc1ccc(CNC(=O)CS(=O)(=O)c2cccc3nsnc23)cc1,–,·,·,–,·,–
NC(=O)c1cccc(N=Cc2cc(Cl)cc(Cl)c2O)c1,–,–,–,–,–,–
COc1ccc(C2c3c(oc4ccccc4c3=O)C(=O)N2c2nc(C)c(C)s2)cc1 (stereo not drawn),–,–,·,–,·,–
CC1CCCN(C(=O)c2ccc3c(=O)n(C4CCCC4)c(=S)[nH]c3c2)C1 (stereo not drawn),–,–,?,–,–,–
CCc1ccc2nc(N3C(=O)C(O)=C(C(=O)c4ccco4)C3c3cccs3)sc2c1 (stereo not drawn),–,·,10µM,–,–,–
COc1ccc(NC(=O)CN(C)CC(=O)Nc2ccc3c(c2)CCC3)cc1,–,–,–,–,–,–
COc1ccc(CCNc2oc(COc3cccc(C)c3)nc2C#N)cc1OC,–,–,·,–,·,–
Cc1ccnc(N2C(=O)c3cccc4c([N+](=O)[O-])ccc(c34)C2=O)c1,–,–,10µM,–,–,–
c1ccc(CSc2nc3ncncc3[nH]2)cc1,–,–,–,–,–,–
Cc1cn([C@H]2C[C@H](F)[C@@H](CO)O2)c(=O)[nH]c1=O,·,–,·,·,·,·
SMILES,PTHR1 ag,RXFP1 antag,NPSR antag,RXFP1 ag,TSHR antag,HEK293 tox
CCCCSc1nc2sc3c(c2c(=O)n1-c1ccc(C)cc1)CCN(C)C3,–,–,·,–,-74,–
NC(=O)C1CCN(c2nc(-c3cccc([N+](=O)[O-])c3)cs2)CC1,·,·,·,·,–,·
COc1cccc(NC(=O)CN2C(=O)CSc3ccc(S(=O)(=O)N4CCOCC4)cc32)c1,–,–,·,–,–,–
COc1cccc(N(C)C(=S)Oc2ccc3c(c2)CCCC3)n1,·,-65,·,·,·,·
CCOc1cc(N2CCOCC2)c(OCC)cc1NC(=O)CC12CC3CC(CC(C3)C1)C2,–,–,10µM,–,–,–
CCOC(=O)c1[nH]c2c(c1Cc1ccccc1)C(=O)CC(c1ccc(C(C)(C)C)cc1)C2 (stereo not drawn),–,-63.5,·,–,·,–
Cc1cc(NC(=O)C(C)SCC(=O)Nc2cc(C(F)(F)F)ccc2N2CCOCC2)no1 (stereo not drawn),–,-72,·,–,–,–
CC(=O)N(C(C)=O)N1C(=O)/C(=C/c2ccc(Cl)cc2)SC1=S,–,-109,–,–,–,–
Cc1cc(/C=C2\SC(=S)NC2=O)c(C)n1-c1ccc(O)cc1,–,?,?,–,–,–
Cc1ccc(Cl)cc1N1CCN(S(=O)(=O)c2ccc3c(c2)CC(C)N3C(=O)C2CCC2)CC1 (stereo not drawn),–,–,·,–,·,–
Nc1nc(SCC(=O)C23CC4CC(CC(C4)C2)C3)n[nH]1,–,–,–,–,-76,–
N/C(Cc1ccccc1)=N\OC(=O)c1cccc2ccccc12,–,–,–,–,–,10µM
CN(C)c1ccc(C(CNC(=O)COc2ccc(Cl)cc2)N2CCOCC2)cc1 (stereo not drawn),–,–,·,–,·,–
Cc1noc(C)c1-c1ccc2ncnc(NCC3CCCCN3C)c2c1 (stereo not drawn),–,·,·,–,–,·
CC(=O)Oc1ccccc1C(=O)C=Cc1cccc([N+](=O)[O-])c1,–,-84,·,·,·,?
CC1(C)O[C@@H]2C[C@H]3[C@@H]4CCC5=CC(=O)CC[C@]5(C)[C@@]4(F)[C@@H](O)C[C@]3(C)[C@]2(C(=O)CCl)O1,–,-73.4,·,–,–,–
CN(C)Cc1cc2ccccc2c2c1COC2,–,–,–,–,–,–
COc1ccccc1-c1noc(CSc2nnc(Cc3ccccc3)n2-c2ccc(C)c(C)c2)n1,–,-65,·,–,·,–
COC(=O)c1sc(N2C(=O)C(O)=C(C(=O)c3ccc(C)o3)C2c2ccco2)nc1C (stereo not drawn),–,–,·,–,–,–
Cc1ccc(C)c(N2CCN(C(=O)CCn3c(=S)[nH]c4cc5c(cc4c3=O)OCO5)CC2)c1,–,-68,–,–,–,–
Cc1ccc(S(=O)(=O)Nc2ccc(-c3nc4cc(NS(=O)(=O)c5ccc(C)cc5)ccc4o3)cc2)cc1,·,·,10µM,–,?,·
CC1CC(=O)N(c2ccc(C(C)C)cc2)C(=O)C1,–,–,·,–,-118,–
CC(C)(C)c1ccc(-c2nc(SCC(=O)Nc3ccc(Cl)cc3)[nH]c(=O)c2C#N)cc1,–,–,·,–,·,–
CCCC[C@]12Cc3cc(C#N)ccc3C(O1)c1c(cc(C)n(Cc3ccccc3)c1=O)O2,·,·,·,3.2µM,·,·
COC(=O)c1sc(N2C(=O)C(O)=C(C(=O)c3ccc(C)o3)C2c2ccc(F)cc2)nc1C (stereo not drawn),–,–,–,8.9µM,–,–
NS(=O)(=O)c1ccc(CCn2c(=S)[nH]c3ccccc3c2=O)cc1,–,-64.0,–,–,–,–
